Data reported in PubChem BioAssay (NCI).
About 79,000 compounds went through this panel and 15% of them were active in at least one assay; those are over-represented in the sample as a whole. Activity calls are given as the source filed them. Cut-off read from the data, not from the text of the source: active = growth inhibition above about 70%; inactive = the rest.

Key:
[1] = NCI Yeast Anticancer Drug Screen. Data for the rad52 strain (AID 147);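 note: 0% = growth of vehicle-treated control cultures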; conditions: S. cerevisiae rad52 mutant growth inhibition, stronger effect = higher value
How it was run: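 Genetically altered yeast (DNA damage repair defect) treated with compound; inhibition calculated relative to vehicle.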

[2] = NCI Yeast Anticancer Drug Screen. Data for the wt1 strain (AID 149);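 note: 0% = growth of vehicle-treated wt1 cultures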; conditions: S. cerevisiae wt1 strain (SPY 50644) growth inhibition, stronger effect = higher value
How it was run: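 Readout: yeast growth inhibition, normalised to vehicle controls, in the wt1 strain exposed to test compounds.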

[3] = NCI Yeast Anticancer Drug Screen. Data for the rad50EPP+ strain (AID 151);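 note: 0% = growth of vehicle-treated control cultures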; conditions: S. cerevisiae rad50 mutant strain, stronger effect = higher value
How it was run: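 Strain rad50EPP+; compound exposure; % growth inhibition vs vehicle.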

[4] = NCI Yeast Anticancer Drug Screen. Data for the mgt1 strain (AID 153); conditions: S. cerevisiae mgt1 mutant growth inhibition, stronger effect = higher value
How it was run: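 Read-out: yeast growth inhibition vs vehicle control. Strain mgt1, drawn from a panel altered in DNA damage repair or cell cycle control.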

[5] = NCI Yeast Anticancer Drug Screen. Data for the rad50 strain (AID 155);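 note: 0% = growth of vehicle-only cultures of the same strain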; conditions: S. cerevisiae rad50 strain growth inhibition, stronger effect = higher value
How it was run: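 Compounds were tested on a yeast strain with an engineered DNA damage repair alteration; the reported value is growth inhibition normalised to vehicle treatment.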

[6] = NCI Yeast Anticancer Drug Screen. Data for the mec2-1 strain (AID 157); conditions: S. cerevisiae mec2-1 strain, stronger effect = higher value
How it was run: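 Cells of the genetically defined mec2-1 yeast strain are incubated with test compound. Inhibition of growth is calculated against vehicle-treated controls.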

[7] = NCI Yeast Anticancer Drug Screen. Data for the rad14 strain (AID 159);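 note: 0% = growth of vehicle-treated control cultures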; conditions: S. cerevisiae rad14 strain growth inhibition, stronger effect = higher value
How it was run: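 Compound-treated yeast with a defined DNA-repair lesion; growth inhibition normalised to vehicle-treated cultures.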

[8] = NCI Yeast Anticancer Drug Screen. Data for the sgs1 mgt1 strain (AID 161);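 note: 0% = growth of cultures given vehicle only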; conditions: S. cerevisiae sgs1 mgt1 strain, stronger effect = higher value
How it was run: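 Mutant yeast exposed to compound; growth scored against vehicle-only wells.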

[9] = NCI Yeast Anticancer Drug Screen. Data for the CLN2oe strain (AID 163);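 note: 0% = growth of vehicle-only control cultures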; conditions: S. cerevisiae CLN2oe strain, stronger effect = higher value
How it was run: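 Strain altered in cell-cycle control, incubated with compound; growth compared to solvent-treated controls.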

[10] = NCI Yeast Anticancer Drug Screen. Data for the cln2 rad14 strain (AID 165);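 note: 0% = growth equal to vehicle treated cultures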; conditions: S. cerevisiae cln2 rad14 strain, stronger effect = higher value
How it was run: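 The screen exposed genetically defined yeast (cln2 rad14) to test compounds and scored growth inhibition relative to vehicle-treated controls.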

[11] = NCI Yeast Anticancer Drug Screen. Data for the bub3 strain (AID 167); conditions: S. cerevisiae bub3 mutant strain, stronger effect = higher value
How it was run: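 Growth of a checkpoint-deficient yeast mutant is measured after compound exposure. Values represent inhibition relative to vehicle.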

[12] = NCI Yeast Anticancer Drug Screen. Data for the wt2 strain (AID 169);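 note: 0% = growth of vehicle-treated yeast cultures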; conditions: S. cerevisiae wt2 strain growth inhibition, stronger effect = higher value
How it was run: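 Steps: yeast strain treated with compound; growth recorded; inhibition calculated relative to cultures given vehicle alone.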

[13] = NCI Yeast Anticancer Drug Screen. Data for the mlh1 strain (AID 171);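 note: 0% = growth of vehicle-treated control cultures of the same strain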; conditions: S. cerevisiae mlh1 strain growth inhibition, stronger effect = higher value
How it was run: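 Yeast screen: mutant strain plus compound, growth scored against vehicle control wells.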

[14] = NCI Yeast Anticancer Drug Screen. Data for the sgs1 strain (AID 173);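 note: 0% = growth of vehicle-only control cultures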; conditions: S. cerevisiae sgs1 mutant, stronger effect = higher value
How it was run: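 Inhibition of yeast growth served as the measure. The mutant strain was treated with each compound, and growth was normalised to cultures receiving vehicle alone.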

[15] = NCI Yeast Anticancer Drug Screen. Data for the mlh1 rad18 strain (AID 175); conditions: S. cerevisiae mlh1 rad18 strain growth inhibition, stronger effect = higher value
How it was run: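 Compound-treated yeast growth, normalised to vehicle controls. Strain bears defined DNA repair mutations.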

[16] = NCI Yeast Anticancer Drug Screen. Data for the rad18 strain (AID 177); conditions: S. cerevisiae rad18 mutant growth inhibition, stronger effect = higher value
How it was run: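 Inhibition values reflect reduced yeast growth compared with vehicle-treated controls, using a strain engineered with a DNA damage repair defect.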

[17] = at 5.0 µM (retest, dose inferred, filed as 0.5)
[18] = at 50.0 µM (retest, dose inferred, filed as 5.0)

Measured: growth inhibition

CC[n+]1ccc2c(C)c3[nH]c4ccc(O)cc4c3c(C)c2c1
inactive: [1]; at 1.2 µM 5% | [1]; at 3.7 µM 48% | [2]; at 1.2 µM -13% | [2]; at 3.7 µM 7% | [2]; at 11.0 µM 3% | [2]; at 33.0 µM 9% | [2]; at 100.0 µM 14% | [3]; at 1.2 µM 16% | [3]; at 3.7 µM 34% | [3]; at 11.0 µM 64% | [4]; at 1.2 µM -36% | [4]; at 3.7 µM -14% | [4]; at 11.0 µM -16% | [4]; at 33.0 µM -5% | [4]; at 100.0 µM 14% | [5]; at 1.2 µM -24% | [5]; at 3.7 µM 16% | [5]; [17] 58% | [5]; at 11.0 µM 65% | [6]; at 1.2 µM -15% | [6]; at 3.7 µM -1% | [6]; [17] 1% | [6]; at 11.0 µM 0% | [6]; at 33.0 µM 6% | [6]; [18] 16% | [6]; at 50.0 µM 59.5% | [6]; at 100.0 µM 24% | [7]; at 1.2 µM -22% | [7]; at 3.7 µM -10% | [7]; at 11.0 µM -23% | [7]; at 33.0 µM -20% | [7]; at 100.0 µM -10% | [8]; [17] 4% | [8]; [18] 31% | [8]; at 50.0 µM 9.25% | [9]; at 1.2 µM 5% | [9]; at 3.7 µM 17% | [9]; at 11.0 µM 36% | [9]; at 33.0 µM 26% | [9]; at 100.0 µM 41% | [10]; [17] 5% | [10]; [18] 23% | [10]; at 50.0 µM 9.35% | [11]; at 1.2 µM -19% | [11]; at 3.7 µM -16% | [11]; [17] -8% | [11]; at 11.0 µM -16% | [11]; at 33.0 µM 3% | [11]; [18] 28% | [11]; at 50.0 µM 5.2% | [11]; at 100.0 µM 15% | [12]; at 1.2 µM -5% | [12]; at 3.7 µM -6% | [12]; at 11.0 µM -3% | [12]; at 33.0 µM -1% | [12]; at 100.0 µM 13% | [13]; at 1.2 µM 0% | [13]; at 3.7 µM -16% | [13]; at 11.0 µM -18% | [13]; at 33.0 µM -4% | [13]; at 100.0 µM 10% | [14]; at 1.2 µM 9% | [14]; at 3.7 µM 38% | [14]; at 11.0 µM 43% | [14]; at 33.0 µM 0% | [14]; at 100.0 µM 46% | [15]; [17] 5% | [15]; [18] 30% | [15]; at 50.0 µM 65% | [16]; at 1.2 µM -23% | [16]; at 3.7 µM 2% | [16]; at 11.0 µM 23% | [16]; at 33.0 µM -6% | [16]; at 100.0 µM 6%
active: [1]; at 11.0 µM 70% | [1]; at 33.0 µM 90% | [1]; at 100.0 µM 92% | [3]; at 33.0 µM 85% | [3]; at 100.0 µM 90% | [5]; at 33.0 µM 86% | [5]; [18] 92% | [5]; at 50.0 µM 81.5% | [5]; at 100.0 µM 90%
